27 molecules from PubChem BioAssay (NCATS) can be followed below.

The nature of assay [1]: qHTS for Inhibitors of the Functional Ribonucleoprotein Complex (vRNP) of Lassa (LASV) Arenavirus: LASV Primary Screen - GLuc reporter signal (AID 1347082; calls by dose curve; tested in HEK293 reporter line; note: nearly all actives have a fitted effect of over 60% in size; note: potency is the fitted concentration of half-maximal effect). (In qHTS, concentration-response curves come from the screen itself.)
A short description of assay [2]: qHTS for Inhibitors of the Functional Ribonucleoprotein Complex (vRNP) of Lassa (LASV) Arenavirus: Viability assay - alamar blue signal for LASV Primary Screen (AID 1347083; calls by dose curve; tested in HEK293 reporter line; note: nearly all actives have a fitted effect of over 80% in size; note: potency is the fitted concentration of half-maximal effect).
Assay [3] can be described thus: qHTS for Inhibitors of the Functional Ribonucleoprotein Complex (vRNP) of Lymphocytic Choriomeningitis Arenaviruses (LCMV): Viability assay - alamar blue signal for LCMV Primary Screen (AID 1347085; calls by dose curve; tested in HEK293 reporter line; note: nearly all actives have a fitted effect of over 80% in size; note: potency is the fitted concentration of half-maximal effect).
Assay [4] concerns the target Nucleoprotein (Lymphocytic choriomeningitis virus (strain Armstrong)) (UniProt P09992). As to the kind of experiment: qHTS for Inhibitors of the Functional Ribonucleoprotein Complex (vRNP) of Lymphocytic Choriomeningitis Arenaviruses (LCMV): LCMV Primary Screen - GLuc reporter signal (AID 1347086; calls by dose curve; note: nearly all actives have a fitted effect of over 70% in size; note: potency is the fitted concentration of half-maximal effect).
Assay [5] is described as follows: qHTS of pediatric cancer cell lines to identify multiple opportunities for drug repurposing: Primary screen for TC32 cells (AID 1347089). Note: nearly all actives have a fitted effect of over 60% in size. Note: potency is the fitted concentration of half-maximal effect. The procedure, abridged: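 A viability screen of TC32 cells was run over 48 h, with primary MIPE doses spanning 0.78 nM–46 µM and NPC doses 0.59 nM–46 µM. ATP luminescence (CellTiter-Glo) served as the read-out.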
Assay [6] can be described thus: qHTS of pediatric cancer cell lines to identify multiple opportunities for drug repurposing: Primary screen for DAOY cells (AID 1347090). Note: series mostly up to about 46 µM; nearly all actives have a fitted effect of over 55% in size. The procedure, abridged:
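Viability measured as metabolically active cells via CellTiter-Glo luminescence following 48 hours of compound exposure, 11-point dilutions in confirmatory testing. 500-1,000 cells/well plated 5 hours before dosing; controls were DMSO and 2.3 µM bortezomib.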

Structures are written as SMILES. Inconclusive results are not listed. Activity calls are given as the source filed them. Unless noted, calls come from the whole dose curve; as a rule, active = well fitted cell-killing curve with a large enough effect; inconclusive = small, poorly fitted or top-dose-only effect; inactive = flat fitted curve, though single readings scatter.

Nucleoprotein (Lymphocytic choriomeningitis virus (strain Armstrong)), sequence (P09992 whole entry, looked up): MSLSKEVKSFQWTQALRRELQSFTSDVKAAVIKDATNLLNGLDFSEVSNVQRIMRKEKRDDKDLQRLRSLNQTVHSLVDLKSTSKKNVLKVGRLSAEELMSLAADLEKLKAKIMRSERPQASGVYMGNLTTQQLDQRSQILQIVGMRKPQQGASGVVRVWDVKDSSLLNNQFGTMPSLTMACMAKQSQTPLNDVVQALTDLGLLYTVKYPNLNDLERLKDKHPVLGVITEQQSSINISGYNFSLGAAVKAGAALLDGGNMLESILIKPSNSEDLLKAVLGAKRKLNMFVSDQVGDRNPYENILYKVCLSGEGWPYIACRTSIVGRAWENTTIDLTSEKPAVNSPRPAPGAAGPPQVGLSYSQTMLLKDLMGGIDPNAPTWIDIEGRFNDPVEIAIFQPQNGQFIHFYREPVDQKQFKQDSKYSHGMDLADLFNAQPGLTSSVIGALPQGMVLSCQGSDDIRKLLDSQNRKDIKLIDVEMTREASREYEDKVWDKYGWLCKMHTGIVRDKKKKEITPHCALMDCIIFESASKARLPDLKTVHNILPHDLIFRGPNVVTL

For the molecule `COc1cc2nc(-c3ccc(N4CCN(C)CC4)cc3)nc(NCCN3CCOCC3)c2cc1OC`, the Potency was 685 nM (active) in assay [1], 769 nM (active) in assay [2], 968 nM (active) in assay [3] and 432 nM (active) in assay [4].

Regarding `Cc1cc(C=c2sc3nc4ccccc4n3c2=O)c(C)n1-c1ccccc1`, the Potency entry in assay [1], in assay [2], in assay [3] and in assay [4] was “inactive” each time.

For the molecule `CC(=Cc1csc(C)n1)[C@@H]1C[C@H]2O[C@@H]2CCC[C@H](C)[C@@H](O)[C@@H](C)C(=O)C(C)(C)[C@@H](O)CC(=O)O1`, the Potency entry in assay [1], in assay [2], in assay [3] and in assay [4] was “inactive” in each case. In assay [5], the Potency was 1.2 nM (active).

Take `C[N+]1(C)C2CC(OC(=O)[C@H](CO)c3ccccc3)CC1C1OC12` (stereo partly drawn): the Potency entry in assay [1], in assay [2], in assay [3] and in assay [4] was “inactive” in each case.

For `O=C1NS(=O)(=O)c2ccccc21`, the Potency result in assay [1], in assay [2], in assay [3] and in assay [4] was “inactive” in each case.

Turning to `CN1CC[C@@H](c2c(O)cc(O)c3c(=O)cc(-c4ccccc4Cl)oc23)[C@@H](O)C1`, the Potency in assay [1] is 544 nM (active); in assay [2], 137 nM (active); in assay [3], 217 nM (active); in assay [4] it was 344 nM (active).

`COc1cc([C@@H]2c3cc4c(cc3[C@@H](O)C3COC(=O)C32)OCO4)cc(OC)c1O` (stereo partly drawn): the Potency entry in assay [1] is “inactive”. Moreover, the Potency is 86.3 nM (active) in assay [2], 172 nM (active) in assay [3], 153 nM (active) in assay [4] and 370 nM (active) in assay [5].

For `CC(=O)Nc1ccc([C@H](C)C(=O)Nc2ncc(C(C)C)s2)cc1`, the Potency was 3060 nM (active) in assay [1], 1220 nM (active) in assay [2], 611 nM (active) in assay [3] and 1090 nM (active) in assay [4].

Regarding `CC(C)(C)c1cc(C(C)(C)C)c(NC(=O)c2c[nH]c3ccccc3c2=O)cc1O`, the Potency entry in assay [1], in assay [2], in assay [3] and in assay [4] was “inactive” each time.

Consider `C[C@]12C[C@H](O)[C@H]3[C@@H](CCC4=CC(=O)CC[C@@]43C)[C@@H]1CC[C@@H]2C(=O)CO`, for which the Potency result in assay [1], in assay [2], in assay [3] and in assay [4] was “inactive” throughout.

Turning to `CN1CCN(c2ccc([N+](=O)[O-])c3no[n+]([O-])c23)CC1`, the Potency entry in assay [1], in assay [2], in assay [3], in assay [4] and in assay [5] was “inactive” each time.

Regarding `O=[N+]([O-])c1cccc(S(=O)(=O)NCCNS(=O)(=O)c2cccc([N+](=O)[O-])c2)c1`, the Potency entry in assay [1], in assay [2], in assay [3] and in assay [4] was “inactive” each time.

On to `C[C@@H]1CC[C@H]2[C@@H](C)C(=O)O[C@@H]3O[C@@]4(C)CC[C@H]1[C@]32OO4`, for which the Potency entry in assay [1], in assay [2], in assay [3], in assay [4] and in assay [5] was “inactive” each time.

In the case of `O=C(Nc1ccccc1-c1cn2c(CN3CCNCC3)csc2n1)c1cnc2ccccc2n1`, the Potency result in assay [1], in assay [2], in assay [3] and in assay [4] was “inactive” in each case.

As to `CCN(CC)C(=O)c1ccc(C2=CC3(CCNCC3)Oc3cccc(O)c32)cc1`, the Potency result in assay [1], in assay [2], in assay [3], in assay [4], in assay [5] and in assay [6] was “inactive” in each case.

`CCOP(=O)(NC(C)C)Oc1ccc(SC)c(C)c1` (stereo not drawn): the Potency result in assay [1], in assay [2], in assay [3], in assay [4], in assay [5] and in assay [6] was “inactive” throughout.

For the molecule `CC(C)N(CCNC(=O)CN1CCCC1=O)C(C)C`, the Potency entry in assay [1], in assay [2], in assay [3], in assay [4], in assay [5] and in assay [6] was “inactive” throughout.

Consider `CN[C@@H]1Cc2cccc3[nH]c(=O)n(c23)C1`, for which the Potency entry in assay [1], in assay [2], in assay [3], in assay [4], in assay [5] and in assay [6] was “inactive” throughout.

For the molecule `CN(C)NC(=O)CCC(=O)O`, the Potency result in assay [1], in assay [2], in assay [3], in assay [4], in assay [5] and in assay [6] was “inactive” in each case.

On to `CCO/N=C(\CC)C1=C(O)CC(c2c(C)cc(C)cc2C)CC1=O` (stereo not drawn), for which the Potency result in assay [1], in assay [2], in assay [3], in assay [4], in assay [5] and in assay [6] was “inactive” in each case.

Turning to `C[C@H]([C@H](O)CCC(C)(C)O)[C@H]1CC[C@@]2(O)C3=CC(=O)[C@@H]4C[C@@H](O)[C@@H](O)C[C@]4(C)[C@@H]3CC[C@]12C`, the Potency result in assay [1], in assay [2], in assay [3], in assay [4], in assay [5] and in assay [6] was “inactive” throughout.

Turning to `CCCCCCCCCC(CC)c1ccc(S(=O)(=O)O)cc1` (stereo not drawn), the Potency result in assay [1], in assay [2], in assay [3], in assay [4], in assay [5] and in assay [6] was “inactive” each time.

Turning to `CC(O)CN1CCN(CC(=O)[O-])CCN(CC(=O)[O-])CCN(CC(=O)[O-])CC1.[Gd+3]` (stereo not drawn), the Potency entry in assay [1], in assay [2], in assay [3], in assay [4], in assay [5] and in assay [6] was “inactive” throughout.

Turning to `O=S(=O)(O)C(F)(F)C(F)(F)C(F)(F)C(F)(F)C(F)(F)C(F)(F)C(F)(F)C(F)(F)F`, the Potency result in assay [1], in assay [2], in assay [3], in assay [4], in assay [5] and in assay [6] was “inactive” each time.

Consider `CC(C)(C)[C@]1(O)C[C@@H]2OC(=O)C[C@@]23C(=O)O[C@@H]2OC(=O)[C@H](O)C213` (stereo partly drawn), for which the Potency result in assay [1], in assay [2], in assay [3], in assay [4], in assay [5] and in assay [6] was “inactive” each time.

With `CC1(N2CCC(n3c([C@@H]4CCCNC4)nc4ccccc43)CC2)CCCCCCC1`, the Potency result in assay [1], in assay [2], in assay [3], in assay [4], in assay [5] and in assay [6] was “inactive” throughout.

`C1=C2CCCN[C@H]2[C@@H]2C[C@H]1[C@@H]1CCCCN1C2`: the Potency result in assay [1], in assay [2], in assay [3], in assay [4], in assay [5] and in assay [6] was “inactive” in each case.
